RORg inh: ROR gamma (mouse) transcription inhibition; Drosophila S2 Gal4-RORgamma UAS-luciferase reporter, 20 h; 310,000 tested, 5.4% active; AID 2551; Potency, µM (series often up to 53.6 µM), without a hit: top-dose activity change, negative = inhibition, hits mostly inhibitors; note: potency is the fitted concentration of half-maximal effect; nearly all actives have a fitted effect of over 60% in size
Target sequence (P51450 whole entry, looked up, the tested form may be a part): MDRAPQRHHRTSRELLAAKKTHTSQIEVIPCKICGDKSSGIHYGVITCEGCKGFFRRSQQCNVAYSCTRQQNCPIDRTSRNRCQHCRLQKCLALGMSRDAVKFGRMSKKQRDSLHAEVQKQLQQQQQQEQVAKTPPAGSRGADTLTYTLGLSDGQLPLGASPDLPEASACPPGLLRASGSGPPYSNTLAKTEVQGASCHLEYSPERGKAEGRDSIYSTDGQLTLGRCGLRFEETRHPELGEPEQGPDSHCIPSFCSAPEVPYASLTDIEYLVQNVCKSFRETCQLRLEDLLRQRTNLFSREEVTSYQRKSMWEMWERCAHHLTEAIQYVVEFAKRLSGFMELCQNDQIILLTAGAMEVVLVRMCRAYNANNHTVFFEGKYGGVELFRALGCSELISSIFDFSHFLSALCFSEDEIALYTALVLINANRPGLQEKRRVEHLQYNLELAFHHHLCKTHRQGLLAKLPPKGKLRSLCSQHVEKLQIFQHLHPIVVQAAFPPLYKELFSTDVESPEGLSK
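Luminescence from a UAS-regulated Photinus luciferase reporter in stably transfected Drosophila Schneider cells is measured; decreased signal marks ROR gamma inhibition. Fusion expression is induced by 700 uM copper sulfate for 20 hr.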
DT40 TDP1 CPT: DT40-hTDP1 cell growth loss with CPT; Potency, µM (top dose mostly 46.2 µM), for inactives: at the top dose activity change, negative = growth inhibition, hits mostly inhibitors; chicken DT40 Tdp1-/-;hTDP1 cells + 20 nM CPT, ATP luminescence, 48 h; AID 686979; 420,000 tested, 12% active; note: potency is the fitted concentration of half-maximal effect; nearly all actives have a fitted effect of over 55% in size
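Cell growth measured by CellTiter-Glo luminescence after a minimum 48 h, 37 C compound exposure with 20 nM CPT in Tdp1-knockout DT40 cells stably expressing hTDP1, seeded 400/well; qHTS titration format.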
VP16 counter: Gal4-VP16 reporter inhibition counter-screen. Potency, µM (doses to about 53.6 µM), inactives show at the highest dose activity, negative = inhibition, most hits filed as inhibitors. 310,000 tested, 3.5% active. Drosophila S2 Gal4-VP16 UAS-luciferase, luminescence, 20 h. AID 2546;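 note: Gal4-VP16 expression switched on by copper sulfate through the metallothionein promoter; potency is the fitted concentration of half-maximal effect; nearly all actives have a fitted effect of over 50% in size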
IL1B secr inh: inflammasome signaling inhibition, IL-1 beta readout; 360,000 tested, 4.7% active; AID 743279; THP-1 LPS/ATP IL-1B secretion, AlphaLISA, 16 h; active compounds read low; activity change, % at 57.5 µM; in the data active = activity change below about -50%; inconclusive = mostly about -30% to -49%
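THP-1 cells pretreated 1 hr with compounds (up to 57.5 uM final), then stimulated with LPS (250 ng/mL final) plus ATP (1.25 mM final); secreted IL-1B measured by AlphaLISA after 16 hr, decreased signal indicating inhibition.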
LDHA block: inhibitors of human lactate dehydrogenase A; P00338; purified LDHA, NADH/diaphorase-resazurin fluorescence; active compounds read low; activity change, % (values are at about 110 or 230 µM); 480,000 tested, 0.15% active; AID 1347041; in the data active = activity change below about -30%; inconclusive = mostly about -25% to -30%;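 note: plate controls were DMSO wells for no effect and wells without enzyme for full effect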
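Remaining NADH was detected by diaphorase (0.133 mg/mL) converting 37 µM resazurin to fluorescent resorufin, read at 0 and 20 minutes. The preceding 5-minute room-temperature reaction used 2 nM LDHA, 0.2 mM sodium pyruvate and 0.06 mM NADH at pH 7.4.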
DT40 TDP1 no CPT: qHTS for Inhibitors of human tyrosyl-DNA phosphodiesterase 1 (TDP1): qHTS in cells in absence of CPT | DT40 Tdp1-/- hTDP1 cells, no CPT, ATP luminescence, 48 h | Potency, µM (titrated, usually from 46.2 µM), for the others: top-dose activity change, negative = growth inhibition, most hits filed as inhibitors | 420,000 tested, 15% active | AID 686978, 2013; note: potency is the fitted concentration of half-maximal effect; nearly all actives have a fitted effect of over 55% in size
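Camptothecin absent (DMSO only). Human TDP1-complemented DT40 knockout cells, 400 cells/well, 37 °C for minimum 48 hr; ATP measured via CellTiter-Glo, 30 min dark incubation, luminescence.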
Active calls of the source: *; ? = inconclusive; · = not tested or not shown; ! = not confirmed by another sample; [ ] = another dose, or the depositor's remark. The list is not random: actives were taken first. Their share in the collection is about 18%. Unless noted, calls come from the whole dose curve; as a rule, active = well fitted curve in the direction sought with a large enough effect; inconclusive = small, poorly fitted or top-dose-only effect, or another doubt; inactive = no such curve, though single readings can be large; an effect the other way counts as inactive or inconclusive. Unless noted, % is set by controls: 0 for no effect and ±100 for the full control effect.

SMILES | RORg inh | DT40 TDP1 CPT | VP16 counter | IL1B secr inh | LDHA block | DT40 TDP1 no CPT
COc1ccc(C2=C(C(C)=O)Sc3nnc(-c4ccc(Cl)cc4)n3N2C(C)=O)cc1OC | · | 4.1µM* | · | · | -7 | 2.3µM*
CCCCn1c(O)c(C(CC)=NC(C)c2ccccc2)c(=O)[nH]c1=O (stereo unspecified) | 30% | ? | -4% | 41 | -6 | 26µM*
CN(C)c1ccc(/C=C2\C(=O)NC(=O)N(CCc3ccc(F)cc3)C2=O)cc1 | 7% | 6% | -1% | 6 | 1 | 2%
Cc1ccc(CN2C3CCCC2CC(NC(=O)Nc2cccc(F)c2)C3)cc1 (stereo unspecified) | -13% | ? | 2% | -70* | 2 | 15µM*
CCc1ccc(CNCCc2ccc(OC)cc2)cc1 | · | · | · | · | -4 | ·
Cc1sc2c(c1C)C(c1ccc(F)cc1)=NCC(=O)N2CC(=O)Nc1cc(F)ccc1F | · | · | · | · | -1 | ·
O=C(Oc1ccc(Cl)c2cccnc12)N1CCCCCC1 | ? | -13% | 11% | 1 | -3 | -17%
O=C1CN=C(c2ccc[nH]2)c2cc(Cl)ccc2N1 | -25% | 0.16µM* | 1% | 5 | -1 | 0.033µM*
C=C[C@]12CN(C)[C@H]3C1[C@@]1(C(=O)Nc4ccccc41)[C@H]1C[C@H]2[C@H]3CO1 | 1%[16.9 µM] | · | -1%[17 µM] | · | · | ·
Cc1nnc(N2CCC(C(=O)NCc3ccc(N(C)C)cc3)CC2)c2nn(-c3ccccc3)c(C)c12 | · | ? | · | · | -4 | ?
COC(=O)c1cn(CCOc2ccccc2)c2ccccc12 | 35% | ? | 4% | -15 | 0 | ?
Cc1cc(/C=C/c2cccc3sc(C)[n+](CCCCI)c23)ccc1N(CCCl)CCCl | · | 2µM* | · | · | -11 | 1.6µM*
CCC1OC2(C)C(O)C(/C=C/C=C/C=C/c3oc(=O)cc(OC)c3C)OC1(C)C2OC(C)=O (stereo unspecified) | 0.04µM* | · | · | · | · | ·
CC(C(=O)NCc1cccs1)N1CC=C(c2ccccc2)CC1 (stereo unspecified) | · | · | · | · | 1 | ·
O=C1/C(=C\c2ccccc2F)N2CCC1CC2 | · | · | · | · | -3 | ·
CC(=O)C1=C(O)[C@@H]2[C@@H]3c4c[nH]c5cccc(c45)C[C@@H]3C(C)(C)N2C1=O | -32% | 6.7µM* | -30% | · | · | 4.2µM*
CC1Cc2ccccc2CN1 (stereo unspecified) | · | -5% | · | · | · | 5%
Cc1nccc2c1[nH]c1ccc(Br)cc12 | · | ? | · | -19 | -8 | 23µM*
COc1cc(CNC(=O)CCCC/C=C/C(C)C)ccc1O | ? | 11µM*! | -12% | 6 | 4 | 8.9µM*!
CCCCCC1C(=O)O[C@H](C)[C@@H](NC(=O)c2cccc(NC=O)c2O)C(=O)OC(C)C1OC(=O)CC(C)C (stereo partly specified) | 0.005µM* | 0.046µM* | 11µM* | · | · | 0.046µM*
OCC(Br)(Br)Br | -5% | · | -6% | · | · | ·
CCn1c(O)c(/C=N/NC(=O)c2ccccc2)c(=O)[nH]c1=S | 7.1µM* | -5% | ? | 9 | 1 | -6%
CCCC[C@H]1C(=O)O[C@H](C)[C@H](NC(=O)c2cccc(NC=O)c2OC)C(=O)O[C@@H](C)[C@@H]1OC(=O)CC(C)C | 1.8µM* | ? | 1.8µM* | · | · | 6.7µM*
c1ccc2c(CNC34CC5CC(CC(C5)C3)C4)c[nH]c2c1 | · | · | · | · | 3 | ·
CC1=C(O)C(=O)C=C2C1=CC=C1[C@]2(C)CC[C@@]2(C)C3C[C@](C)(C(=O)O)CC[C@@]3(C)CC[C@@]12C (stereo partly specified) | 3.2µM* | 1µM* | ? | · | · | 0.82µM*
Cc1ccc(S(=O)(=O)N2Cc3cc(-c4ccccc4)ccc3-n3nncc3C2)cc1 | · | ? | · | 0 | -5 | ?
